Bioassay records from PubChem BioAssay.
The full list was thinned out, with hits kept by preference.
Lassa entry inh = inhibitors of Lassa virus binding or cell entry | Lassa virus pseudotype entry inhibition, cell reporter | Potency, µM (doses to about 37.9 µM), hits mostly inhibitors | 300,000 tested, 1.2% active; calls by dose curve; tested in HEK293 cells; further: nearly all actives have a fitted effect of over 50% in size
Shiga toxin inh = Shiga toxin inhibition. inhibition, % at 38.7 µM. AID 2315. Vero cells, Shiga toxin protein synthesis inhibition reporter. 290,000 tested, 9.2% active; in the data active means inhibition mostly above about 28%, no sharp cut-off; inactive means mostly below about 43%
MARV entry inh = inhibitors of Marburg virus binding or cell entry; Marburg virus pseudotyped entry inhibition, cell reporter; Potency, µM (top dose mostly 37.8 µM), usual class: inhibitors; 300,000 tested, 1.8% active; calls by dose curve; tested in HEK293 cells
CHX counter = counter-screen hit for Shiga toxin inhibitors, cycloheximide. cell reporter, cycloheximide protein synthesis inhibition counterscreen. max response, %. 300,000 tested, 12% active; in the data active means max response mostly above about 13%, no sharp cut-off; inactive means mostly below about 14%; further: read at 38.3 µM for the half of the compounds with a filed dose
AMA1-RON2 inh = inhibitors of Plasmodium falciparum AMA1-RON2 interaction. Potency, µM (doses to about 58.2 µM), usual class: inhibitors. AlphaScreen AMA1-biotinylated RON2 peptide binding. AID 720542. 360,000 tested, 0.2% active; active means well fitted inhibition curve with a large enough effect; inconclusive means small, poorly fitted or top-dose-only effect; inactive means no such curve, though single readings can be large or run the other way; further: nearly all actives have a fitted effect of over 45% in size
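AMA1 (3D7) with his tag at 25 nM final met compounds first, then biotinylated RON2 peptide at 25 nM; detection used donor plus acceptor beads, 10 µg/mL apiece, read by AlphaScreen after 30 min at room temperature.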
Of the large screens only hits and unclear results are named; the others gave an inactive call.

O=C(N/N=C/c1ccncc1)c1cc(-c2ccc(Br)s2)[nH]n1	Lassa entry inh inconclusive, MARV entry inh inconclusive, CHX counter 32
O=C(CCS(=O)(=O)c1ccc(F)cc1)Nc1nccs1	none (no result: Lassa entry inh, Shiga toxin inh, MARV entry inh, CHX counter)
CN(C(=O)Oc1ccc(C(C)(C)C)cc1)c1ccccc1	Shiga toxin inh 59, CHX counter 19
O=S(=O)(Nc1cccc2cccnc12)c1cccs1	CHX counter 20 (no result: Lassa entry inh, MARV entry inh, AMA1-RON2 inh)
CCOc1ccc(NC(=O)NCc2cccn2C)cc1	MARV entry inh inconclusive
O=C(c1ccccc1)c1ccc(COC(=O)c2cnccn2)cc1	MARV entry inh inconclusive
O=C(Nc1ccccn1)c1ccccc1	MARV entry inh inconclusive (no result: Shiga toxin inh, CHX counter)
O=C(Nc1nc(-c2ccc(Cl)cc2Cl)cs1)C1CCCO1 (centres undefined)	Lassa entry inh inconclusive, MARV entry inh inconclusive
CCOc1ccc(CCNC(=O)Cn2ncc3c(=O)oc4ccc(C)cc4c32)cc1	none (no result: Shiga toxin inh, CHX counter, AMA1-RON2 inh)
COc1ccc(OCc2cc(C(=O)N3CCCC(OC)C3)no2)c2ccccc12 (centres undefined)	Shiga toxin inh 92, CHX counter 50, AMA1-RON2 inh inconclusive
COC(=O)COc1ccc(S(=O)(=O)Nc2ccc3c(c2)OCCO3)cc1C	Shiga toxin inh 68, CHX counter 25
CC(C)c1ccc(NC(=O)C2=NNC(=O)CC2)cc1	Shiga toxin inh 97, MARV entry inh inconclusive, CHX counter 38
Fc1ccc(Cn2c(SCc3ccc(F)c(C(F)(F)F)c3)nnc2C(F)(F)F)cc1	Lassa entry inh inconclusive, MARV entry inh inconclusive
Cc1ccc(S(=O)(=O)N2CCN(C(=O)N(C)C)CC2)cc1	none (no result: Lassa entry inh, MARV entry inh)
COc1cccc(-c2noc(C(C)n3nc(C)c([N+](=O)[O-])c3C)n2)c1 (centres undefined)	Lassa entry inh inconclusive, MARV entry inh inconclusive, CHX counter 18
O=c1c2cc(N3CCOCC3)ccc2[nH]c(=S)n1CCN1CCCC1	none
CCOC(=O)c1cccc(NC(=O)CC2C(=O)N(c3ccc(C)cc3)C(=O)N2Cc2cccc(OC)c2)c1 (centres undefined)	none (no result: Shiga toxin inh, MARV entry inh, CHX counter, AMA1-RON2 inh)
COc1cccc(C(=O)NCCSCc2c(F)cccc2Cl)c1	CHX counter 22 (no result: Shiga toxin inh)
O=C1NN(c2ccccc2)C(=O)/C1=C\c1coc2ccc(O)cc2c1=O	none (no result: Lassa entry inh, MARV entry inh)
COc1ccc(NC(=O)n2ncc3c(C)cccc32)cc1	Shiga toxin inh 127.9, CHX counter 58.7 (no result: Lassa entry inh, MARV entry inh)
O=C(c1ccc2ccccc2n1)N1CCN(Cc2c(F)cccc2Cl)CC1	MARV entry inh inconclusive
COc1ccc(CNC(=O)CCC2N=C3c4ccccc4N=C(SCc4ccc(F)cc4)N3C2=O)cc1 (centres undefined)	none (no result: Shiga toxin inh, MARV entry inh, CHX counter, AMA1-RON2 inh)
N/C(=N\OC(=O)N1CCOCC1)c1ccc(Br)cc1	CHX counter 53 (no result: Lassa entry inh, MARV entry inh)
COC(=O)C(O)(c1ccc(NC(=S)NC(=O)c2ccc(Cl)cc2Cl)c(C)c1)C(F)(F)F (centres undefined)	Lassa entry inh 5.8µM, MARV entry inh inconclusive
O=S(=O)(c1ccccc1)N(C[C@@H](O)CN1CCCCC1)c1ccccc1	none (no result: Lassa entry inh, Shiga toxin inh, CHX counter, AMA1-RON2 inh)
O=C(COc1ccc2ccccc2c1)Nc1nccs1	Lassa entry inh inconclusive, Shiga toxin inh 52.0, MARV entry inh inconclusive, CHX counter 42.4
CN1CCN(C(=O)C2Cc3c(-c4ccc5c(c4)OCO5)ccnc3O2)CC1 (centres undefined)	none (no result: Lassa entry inh, Shiga toxin inh, MARV entry inh, CHX counter)
CCOC(=O)c1cccc(NC(=O)c2cc(S(=O)(=O)N3CCCC3)cn2C)c1	none (no result: Shiga toxin inh, MARV entry inh, CHX counter, AMA1-RON2 inh)
Cc1cccc(C(=O)N2CCCC(N3CCN(c4cccc(Cl)c4)CC3)C2)n1 (centres undefined)	CHX counter 21.0
CC1CCN(C(=S)NC(=O)c2ccc(F)cc2)CC1	none (no result: Shiga toxin inh, CHX counter)
Cc1ccc(NC(=O)c2ncn[nH]2)cc1	CHX counter 19
COc1cccc(NC(=O)c2ccc3c(c2)C(=O)N(CC2CCCO2)C3=O)c1 (centres undefined)	CHX counter 30 (no result: Lassa entry inh, MARV entry inh)
COc1ccccc1C(C)Nc1nc(-c2cccnc2)nc2ccccc12 (centres undefined)	MARV entry inh inconclusive
CN(CC(=O)Nc1cccc(F)c1)C(=O)/C=C/c1ccc2ccccc2n1	Lassa entry inh inconclusive
COc1cccc(C(=O)Nc2ccc(NC(=O)c3ccco3)nc2)c1	Shiga toxin inh 194, MARV entry inh inconclusive, CHX counter 63
O=C(Nc1ccccc1)c1cccc(NC(=O)c2ccco2)c1	none (no result: Shiga toxin inh, CHX counter)
Cc1cc(Cl)ccc1OCC(=O)N1CCCN(C(=O)COc2ccc(Cl)cc2C)CC1	Lassa entry inh inconclusive, MARV entry inh 15µM
COc1cc(C(c2c(C)[nH][nH]c2=O)c2c(C)[nH][nH]c2=O)ccc1OCc1ccc([N+](=O)[O-])cc1	MARV entry inh inconclusive, CHX counter 25
CC/C(=N\Nc1ccccc1)c1c(O)n(-c2ccccc2)c(=O)[nH]c1=O	Lassa entry inh 10µM
Cn1c2ccccc2c(=O)c2ccc(-c3ccc4c(c3)OCO4)cc21	Shiga toxin inh 45.6, CHX counter 30.9 (no result: Lassa entry inh, MARV entry inh)
C/C(=N/NC(=O)c1ccc(Br)s1)c1cccnc1	CHX counter 23 (no result: Lassa entry inh, MARV entry inh)
CC1CCCCC1NC(=O)/C(C#N)=C/c1ccc(F)c(F)c1 (centres undefined)	none
C/C(=C\c1ccccc1)C(=O)Nc1ccc(Cl)cn1	Shiga toxin inh 95, CHX counter 39 (no result: Lassa entry inh, MARV entry inh)
C=Cc1cccc(NC(=O)c2ccc(NC(=O)c3ccco3)cc2)c1	Shiga toxin inh 35, CHX counter 19 (no result: Lassa entry inh, MARV entry inh)
Cc1ccc([C@H]2/C(=C(\O)c3ccc(OC(C)C)cc3)C(=O)C(=O)N2CCN2CCOCC2)cc1	none (no result: Lassa entry inh, Shiga toxin inh, CHX counter, AMA1-RON2 inh)
O=C(O/N=C1/CCCc2occc21)c1ccccc1	Shiga toxin inh 54, CHX counter 26
O=C(O)CCC(=O)NNC(=O)c1cccc(Br)c1	none
CCc1ccc(C(=O)N/N=C/c2ccc(Cl)cc2Cl)nc1	CHX counter 18 (no result: Lassa entry inh, MARV entry inh, AMA1-RON2 inh)
CC(=O)Nc1ccc(NC(=O)C2CCCN2C(=O)Nc2ccc(F)c([N+](=O)[O-])c2)cc1 (centres undefined)	none
O=C(Nc1cccnc1)c1ccco1	none
Cc1ccc(CC(=O)N2CCOCC2)cc1	none
